The values below come from PubChem BioAssay (NCATS).

Records with an inconclusive call do not appear. Active and inactive are the calls of the source. Calls come from the whole dose curve; as a rule, active = well fitted curve in the direction sought with a large enough effect; inconclusive = small, poorly fitted or top-dose-only effect, or another doubt; inactive = no such curve, though single readings can be large; an effect the other way counts as inactive or inconclusive.

The target of assay [1] is Alpha-galactosidase A (Homo sapiens) (UniProt P06280). The assay is described as follows: Counterscreen for Glucocerebrosidase Inhibitors: qHTS Assay for Human alpha-Galactosidase at pH 4.5 (AID 992). The procedure, abridged:
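Concentration-response curves (0.7 nM to 77 uM final) were modeled with the Hill equation to give AC50. Reactions: 2 nM enzyme, 80 uM fluorogenic alpha-galactoside, pH 4.5 citric acid buffer, 20 min, room temperature.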
In general terms: A counterscreen serves to expose hits that act by an unwanted route or on another target.

Assay [2] has as its target alpha-glucosidase (Oryza sativa, rice) (UniProt Q653V4). Kind of assay: Counterscreen for Glucocerebrosidase Inhibitors: qHTS Assay for Rice alpha-Glucosidase at pH 5.0 (AID 997). In short, it runs like this:
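Rice alpha-glucosidase (4 nM final) with 400 uM 4-methylumbelliferyl-alpha-D-glucopyranoside in citrate buffer pH 5.0, 20 min at room temperature, stopped at pH 10; fluorescence 365/440 nm, compounds 0.7 nM–77 uM, AC50 from Hill fits.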

A short description of assay [3]: Cell Viability - LYMP2-025 (AID 976). Note: potency is the fitted concentration of half-maximal effect. The procedure, abridged:
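Human lymphoblastoid LYMP2-025 cells (2500/well) were pre-incubated 5 hr at 37 C, then treated with compounds for 24 hr at 37 C in complete medium. Viability was read as intracellular ATP by CellTiter-Glo luminescence; AC50 from Hill fits.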

Assay [4] in a line: Cell Viability - LYMP2-002 (AID 977).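 Note: compound exposure lasted 24 h at 37 °C.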 Note: potency is the fitted concentration of half-maximal effect. In short, it runs like this: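 Human lymphoblastoid LYMP2-002 cells, 2500 per well, exposed to compounds for 24 h at 37 C in complete medium; viability read as intracellular ATP by CellTiter-Glo luminescence, AC50 from Hill fits.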
Assay [5] can be described thus: Cell Viability - LYMP2-006 (AID 978). Note: nearly all actives have a fitted effect of over 60% in size. Note: potency is the fitted concentration of half-maximal effect. The procedure, abridged:
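Cells are seeded at 2500 per well and rested 5 hr at 37 C. Compounds are added across a concentration series for 24 hr at 37 C, after which ATP is quantified by luciferase luminescence.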

Assay [6] in a line: Cell Viability - LYMP2-007 (AID 979).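 Note: cells exposed to compound for 24 h before reading; nearly all actives have a fitted effect of over 60% in size.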 Note: potency is the fitted concentration of half-maximal effect. In short, it runs like this: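 Human lymphoblastoid cells (2500/well) were plated in complete medium, incubated 5 hr at 37 C, then exposed to compounds for 24 hr at 37 C. Intracellular ATP was read by CellTiter-Glo luminescence after 30 min at room temperature; AC50 from Hill fits.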
Assay [7] can be described thus: Cell Viability - LYMP2-008 (AID 980). Note: nearly all actives have a fitted effect of over 60% in size. Note: potency is the fitted concentration of half-maximal effect. In short, it runs like this: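 Human lymphoblastoid cells (2500/well) were plated, held 5 hr at 37 C, then exposed to compounds for 24 hr at 37 C in complete medium. Intracellular ATP was read by CellTiter-Glo luminescence; AC50 from Hill-fitted concentration-response.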
A short description of assay [8]: Cell Viability - LYMP2-012 (AID 982).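 Note: cellular ATP by luciferase luminescence where a drop means cytotoxicity; cells exposed to compound for one day before reading; nearly all actives have a fitted effect of over 55% in size.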 Note: potency is the fitted concentration of half-maximal effect.
A short description of assay [9]: Cell Viability - LYMP2-014 (AID 983). Note: series mostly up to about 92 µM; nearly all actives have a fitted effect of over 50% in size. The procedure, abridged: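 Human lymphoblastoid cells (2500/well) were pre-incubated 5 hr at 37 C, then exposed to compounds in complete medium for 24 hr at 37 C. Intracellular ATP was read by CellTiter-Glo luminescence after 30 min at room temperature; AC50 from Hill fits.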
Assay [10] is described as follows: Cell Viability - LYMP2-016 (AID 984). Note: nearly all actives have a fitted effect of over 55% in size. Note: potency is the fitted concentration of half-maximal effect. In short, it runs like this:
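Cells were seeded at 2500 per well and rested 5 hr before a 24 hr compound exposure at 37 C. Viability was then gauged as cellular ATP by luciferase luminescence, with AC50 values fitted to the Hill equation.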

Assay [11] is described as follows: Cell Viability - LYMP2-018 (AID 985). Note: nearly all actives have a fitted effect of over 50% in size. Note: potency is the fitted concentration of half-maximal effect. In short, it runs like this:
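Human lymphoblastoid cells (2500/well) were pre-incubated 5 hr at 37 C, then exposed to compounds for 24 hr at 37 C in complete medium. Viability was read as intracellular ATP by CellTiter-Glo luminescence; AC50 values came from Hill-equation fits.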

The nature of assay [12]: Cell Viability - LYMP2-020 (AID 986). Note: nearly all actives have a fitted effect of over 55% in size. Note: potency is the fitted concentration of half-maximal effect. The procedure, abridged:
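Human lymphoblastoid cells, 2500/well, were pre-incubated 5 hr at 37 C, then exposed to compounds for 24 hr at 37 C in complete medium. Intracellular ATP was read by CellTiter-Glo luminescence, and AC50 was derived by Hill fitting of concentration-response data.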

Assay [13] can be described thus: Cell Viability - LYMP2-022 (AID 987). Note: nearly all actives have a fitted effect of over 55% in size. Note: potency is the fitted concentration of half-maximal effect. The procedure, abridged: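 Human lymphoblastoid cells, 2500/well, preincubated 5 hr at 37 C, then exposed to compounds over a concentration range for 24 hr at 37 C in complete medium. Viability read as intracellular ATP by CellTiter-Glo luminescence after 30 min at room temperature; AC50 from Hill fits.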
Assay [14] in a line: Cell Viability - LYMP2-024 (AID 988). Note: nearly all actives have a fitted effect of over 60% in size. Note: potency is the fitted concentration of half-maximal effect. In short, it runs like this: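 Human lymphoblastoid cells (2500/well) in complete medium were preincubated 5 hr at 37 C, then exposed to compounds for 24 hr at 37 C. Intracellular ATP was read by CellTiter-Glo luminescence; AC50 from Hill-equation fits of concentration-response data.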
The nature of assay [15]: Cell Viability - LYMP2-026 (AID 989). Note: nearly all actives have a fitted effect of over 50% in size. Note: potency is the fitted concentration of half-maximal effect. In short, it runs like this:
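Human lymphoblastoid cells (2500/well) in complete medium were preincubated 5 hr at 37 C, then exposed to compounds for 24 hr at 37 C. Cellular ATP was read by CellTiter-Glo luminescence; AC50 from Hill-equation fits of concentration-response data.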

Assay [16] is described as follows: Cell Viability - LYMP1-002 - Assay at 24 hr (AID 993). Note: potency is the fitted concentration of half-maximal effect. The procedure, abridged:
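Human lymphoblastoid LYMP1-002 cells, 2500/well in complete medium, were treated with compounds for 24 h at 37 C; intracellular ATP was read by CellTiter-Glo luminescence. AC50 values came from Hill-equation fits of qHTS concentration-response data.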

Assay [17] in a line: Cell Viability - LYMP1-002 - Assay at 40 hr (AID 994). Note: nearly all actives have a fitted effect of over 60% in size. Note: potency is the fitted concentration of half-maximal effect. In short, it runs like this: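 Human lymphoblastoid cells, 2500/well in complete medium, were preincubated 5 hr at 37 C, then exposed to compounds for 40 hr at 37 C. Intracellular ATP was read by CellTiter-Glo luminescence after 30 min at room temperature; AC50 from Hill-equation fits.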
Assay [18] can be described thus: Cell Viability - LYMP2-010 (AID 981). Note: nearly all actives have a fitted effect of over 55% in size. Note: potency is the fitted concentration of half-maximal effect. The procedure, abridged:
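Human lymphoblastoid LYMP2-010 cells (2500/well) were preincubated 5 hr at 37 C, then exposed to compounds for 24 hr at 37 C in complete medium. Intracellular ATP was measured by CellTiter-Glo luminescence after 30 min at room temperature; AC50 from Hill-fitted concentration-response.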

Chain of Alpha-galactosidase A (Homo sapiens) (P06280 whole entry, looked up): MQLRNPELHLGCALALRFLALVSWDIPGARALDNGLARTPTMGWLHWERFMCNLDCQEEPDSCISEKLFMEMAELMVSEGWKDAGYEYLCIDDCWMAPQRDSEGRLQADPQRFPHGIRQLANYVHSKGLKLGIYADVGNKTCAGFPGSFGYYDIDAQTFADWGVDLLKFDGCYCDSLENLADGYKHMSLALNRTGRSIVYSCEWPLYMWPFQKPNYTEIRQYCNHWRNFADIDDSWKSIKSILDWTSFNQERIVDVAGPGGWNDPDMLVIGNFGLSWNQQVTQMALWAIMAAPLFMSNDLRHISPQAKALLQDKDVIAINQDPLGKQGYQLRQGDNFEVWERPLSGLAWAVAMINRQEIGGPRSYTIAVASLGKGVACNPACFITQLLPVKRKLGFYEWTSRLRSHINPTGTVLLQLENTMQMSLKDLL

On to `COc1ccccc1CNCCCCCCNCCCCCCCCNCCCCCCNCc1ccccc1OC`, for which the call in [1] and in assay [2] was inactive.

On to `CN=c1nc(-c2ccccc2)n(-c2ccccc2)s1`, for which the result in [1] and in [2] was inactive.

For `Nc1nc2ccc([N+](=O)[O-])cc2s1`, the Potency entry in assay [3], in assay [4], in assay [5], in assay [6], in [7] and in [8] was “inactive” throughout. In addition, the Potency entry in assay [9], in [10], in assay [11], in assay [12], in assay [13] and in assay [14] was “inactive” in each case. Moreover, the Potency result in [15], in [16] and in [17] was “inactive” throughout.

Turning to `CCCCCCCCCCCCCCCCCC(=O)O`, the Potency result in assay [3], in assay [4], in assay [5], in assay [6], in assay [7] and in [18] was “inactive” in each case. Besides, the Potency result in assay [8], in assay [9], in assay [10], in assay [11], in assay [12] and in assay [13] was “inactive” in each case. Moreover, the Potency result in assay [14], in assay [15], in [16] and in assay [17] was “inactive” each time.

Regarding `Cc1cc(NC(=O)Nc2ccc3c(ccn3C)c2)sn1`, the result in [1] and in assay [2] was inactive.

Regarding `Brc1c(Br)c(Br)c2n[nH]nc2c1Br`, the compound was called inactive in assay [1] and in assay [2].

For the compound `Oc1cc2c(cc1O)CN(C(=S)NCCc1ccc(Cl)cc1)CCC2`, the result in assay [1] and in assay [2] was inactive.

Turning to `Cc1ccc(O)c(N=Nc2ccccc2)n1`, the result in assay [1] and in assay [2] was inactive.

On to `CN1[C@@H]2CC[C@H]1CC(OC(c1ccccc1)c1ccccc1)C2` (some centres undefined), for which the outcome in assay [1] and in assay [2] was inactive.

With `COc1cc(/C=C/C(=O)CC(=O)/C=C/c2ccc(O)c(OC)c2)ccc1O`, the Potency was 50.1 µM (active) in assay [3]; 39.8 µM (active) in [4]; 25.1 µM (active) in assay [5]; 25.1 µM (active) in [6]; 25.1 µM (active) in assay [7]; 25.1 µM (active) in [18]. Besides, the Potency was 31.6 µM (active) in assay [8]; 39.8 µM (active) in assay [10]; 39.8 µM (active) in assay [11]; 31.6 µM (active) in assay [12]; 25.1 µM (active) in [13]; 25.1 µM (active) in assay [14]. Moreover, the results for the Potency in [15], in assay [16] and in [17] were 31.6 µM (active), 39.8 µM (active) and 39.8 µM (active), respectively.

Take `C[N+]1(C)CCC(OC(=O)C(c2ccccc2)c2ccccc2)CC1`: the result in assay [1] and in [2] was inactive.

With `COc1ccccc1N1CCN(CCCCNS(=O)(=O)c2cccc3c(N(C)C)cccc23)CC1`, the call in assay [1] and in assay [2] was inactive.

`NC[C@@H]1O[C@H](C23CC4CC(CC(C4)C2)C3)Cc2c1ccc(O)c2O`: the result in assay [1] and in assay [2] was inactive.

`COc1cc(CNC(=O)CCCC/C=C/C(C)C)ccc1O`: the Potency entry in assay [3], in [4], in assay [5], in assay [6], in assay [7] and in assay [18] was “inactive” each time. Moreover, the Potency result in assay [8], in assay [9], in assay [10], in assay [12], in assay [13] and in assay [14] was “inactive” each time. The Potency result in assay [15], in assay [16] and in [17] was “inactive” each time.

As for `CC(C)(C=O)Cc1cc(C(C)(C)C)c(O)c(C(C)(C)C)c1`, the call in [1] and in assay [2] was inactive.

As to `COc1ccc(/C=C/C(=O)Nc2ccccc2C(=O)O)cc1OC`, the outcome in [1] and in assay [2] was inactive.

On to `C=C[C@H]1CN2CC[C@@H]1C[C@@H]2[C@@H](O)c1ccnc2ccc(OC)cc12`, for which the call in [1] and in [2] was inactive.

Regarding `N#C/C(=C\c1c[nH]c2ccccc12)C(=O)c1ccc(O)c(O)c1`, the call in assay [1] and in assay [2] was inactive.

For the compound `COC(=O)c1c(C)[nH]c(C)c1C(=O)c1ccccc1Cc1ccccc1`, the compound was called inactive in assay [1] and in [2].

On to `CN(C)c1nc2c(Br)c(Br)c(Br)c(Br)c2[nH]1`, for which the call in assay [1] and in assay [2] was inactive.

As to `C[N+](C)(CCCCCC[N+](C)(C)CCCN1C(=O)c2cccc3cccc(c23)C1=O)CCCN1C(=O)c2cccc3cccc(c23)C1=O`, the result in [1] and in assay [2] was inactive.

Turning to `Cn1cc(C2=C(c3ccc(Cl)cc3Cl)C(=O)NC2=O)c2ccccc21`, the call in assay [1] and in assay [2] was inactive.

Turning to `O=C(O)CC[C@@H](C(=O)O)N1C(=O)c2ccccc2C1=O`, the compound was called inactive in [1] and in assay [2].

Take `O=C(O)c1cc(O)c(O)c(O)c1`: the Potency result in [4], in [5], in assay [6], in [7], in assay [18] and in assay [8] was “inactive” throughout. The Potency entry in assay [9], in assay [10], in assay [11], in [12], in assay [13] and in [14] was “inactive” each time. Moreover, the Potency result in [15], in assay [16] and in assay [17] was “inactive” throughout.

As to `CC(C)Cc1ccc([C@H](C)C(=O)O)cc1`, the outcome in [1] and in assay [2] was inactive.

On to `Fc1ccc(C(OCCCc2cnc[nH]2)c2ccc(F)cc2)cc1`, for which the result in assay [1] and in assay [2] was inactive.

`CN(C)c1ccc(N=NS(=O)(=O)O)cc1`: the Potency result in assay [3], in assay [4], in [5], in [6], in assay [7] and in [18] was “inactive” each time. In addition, the Potency entry in assay [8], in assay [9], in assay [10], in [11], in [12] and in assay [13] was “inactive” in each case. In addition, the Potency entry in assay [14], in assay [15], in [16] and in [17] was “inactive” in each case.

For `O=C1C(SCCO)=C(SCCO)C(=O)c2ccccc21`, the outcome in assay [1] and in [2] was inactive.

Take `COC1=C(OC)C(=O)c2ccccc2C1=O`: the outcome in [1] and in assay [2] was inactive.

On to `c1ccc2sc(SSc3nc4ccccc4s3)nc2c1`, for which the Potency entry in [3], in assay [4], in assay [5], in [7], in assay [18] and in assay [8] was “inactive” throughout. Also, the Potency entry in assay [9], in assay [10], in assay [11], in assay [12], in assay [13] and in assay [14] was “inactive” in each case. In addition, the Potency entry in [15], in assay [16] and in assay [17] was “inactive” in each case.

Regarding `c1cnc2c(c1)ccc1cccnc12`, the Potency in assay [11] is 25.1 µM (active); in [13], 12.6 µM (active); in assay [14] it was 12.6 µM (active); in assay [17], 12.6 µM (active). Also, the outcome in [1] and in assay [2] was inactive.
